# PubChem BioAssay (NCI)
# About 83,000 compounds went through this panel and 20% of them were active in at least one assay; those are over-represented in the sample as a whole.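 Growth was measured after 48 h exposure to one concentration of compound in 96-well plates. Values under 10 count as active.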 Unmarked numbers belong to inactive results. Calls of active or inactive are those of the source.
# Tests used:
# Experiment in all cases: NCI-60 one-dose screen, 48 h (100 = growth as untreated, 0 = no growth, -100 = all killed)
# Details in all cases: 10 µM unless noted
# [1] = test system: NCI-H23 lung
# [2] = test system: NCI-H226 lung
# [3] = test system: NCI-H322M lung
# [4] = test system: HOP-62 NSCLC
# [5] = test system: NCI-H460 lung
# [6] = test system: HOP-92 NSCLC
# [7] = test system: NCI-H522 lung
# [8] = test system: A549/ATCC NSCLC
# [9] = test system: 786-0 renal
# [10] = test system: COLO 205 colon
# [11] = test system: DU-145 prostate
# [12] = test system: K-562 leukemia
# [13] = test system: MALME-3M melanoma
# [14] = test system: MDA-MB-231 breast
# [15] = test system: RXF 393 renal
# [16] = test system: SF-268 CNS
# [17] = test system: SF-295 CNS
# [18] = test system: SF-539 CNS
# [19] = test system: UACC-257 melanoma
# [20] = test system: M14 melanoma
SMILES,growth [1],growth [2],growth [3],growth [4],growth [5],growth [6],growth [7],growth [8],growth [9],growth [10],growth [11],growth [12],growth [13],growth [14],growth [15],growth [16],growth [17],growth [18],growth [19],growth [20]
CC(=O)O[C@H](C[C@H](C(C)C)N(C)C(=O)[C@@H](NC(=O)[C@H]1CCCCN1C)C(C)C)c1nc(C(=O)NC2CCC(C(=O)O)CC2)cs1 (stereo not given in full),64.8%,90.6%,72.4%,47.1%,26.7%,38%,-6.59% (active),57.8%,46%,32.6%,41.1%,22.8%,61.8%,64.1%,44.1%,48.2%,35.1%,27.5%,50%,41.5%
O=C(CCl)c1ccc([N+](=O)[O-])o1,5.38% (active),42.9%,98.4%,86.4%,76.3%,-56% (active),-56.7% (active),106%,-28.7% (active),-86% (active),-30.8% (active),-36.7% (active),-54.6% (active),64.6%,-48.2% (active),1.57% (active),92.2%,2.78% (active),-49.3% (active),-11.5% (active)
C#Cc1ccc2c(c1)C(c1ccccc1F)=NCC(=O)N2C,57.8%,73.1%,69.6%,48.3%,18.9%,73.2%,8.61% (active),47.9%,63.4%,18.4%,69.9%,16.7%,76.7%,50.6%,73.8%,56.3%,35.6%,53%,67.1%,16.9%
O=C([O][Hg][CH2]C1OCCOC1[CH2][Hg][O]C(=O)c1ccccc1)c1ccccc1 (stereo not given),46.7%,118%,116%,98.6%,117%,-88.3% (active),-64.1% (active),101%,79.4%,-64.7% (active),90.1%,-36% (active),-98.3% (active),93.2%,-90.1% (active),114%,112%,79.8%,-96.4% (active),73.3%
CC(C)(NC(=O)O[C@@H]1CN2CCC1CC2)c1csc(-c2ccc(F)cc2)n1,96.3%,89.9%,98.9%,99.4%,101%,98%,95.4%,101%,99.3%,111%,112%,94.5%,97.1%,102%,105%,88.7%,101%,95.3%,102%,84.9%
CC[C@H](C)[C@H](NC(=O)C12CC(NC(C)=O)(C1)C2)C(=O)N(C)[C@H](C[C@@H](OC(C)=O)c1nc(C(=O)N[C@@H](Cc2ccccc2)C[C@H](C)C(=O)OC)cs1)C(C)C,30.9%,19.9%,51.3%,20.3%,3.12% (active),19.9%,1.64% (active),22.6%,16%,-31.5% (active),0.412% (active),11.5%,51.8%,28.5%,43.9%,27.2%,18.7%,1.61% (active),49.6%,2.48% (active)
CN1CC(CNC(=O)OCc2ccccc2)CC2c3cccc4c3c(cn4C)CC21 (stereo not given),71.6%,78%,82.9%,35.2%,40.4%,29.5%,60.5%,45.5%,42.8%,-72.5% (active),56.8%,3.66% (active),-16% (active),27.3%,8.6% (active),59%,25.8%,28.6%,-60.4% (active),-58% (active)
C/C(CC(C)(C)N1CC1)=N\NC(=O)Nc1cccc2ccccc12,68%,56.4%,81.2%,62.5%,42.9%,24.2%,48.7%,63%,70.4%,52.3%,68.2%,78.2%,74.5%,58.3%,39.2%,52.9%,67%,70.3%,86.4%,72.8%
COC(=O)[C@@]1(C)CC[C@]2(C)CC[C@]3(C)C4=CC=C5C(=CC(=O)C(O)=C5C)[C@]4(C)CC[C@@]3(C)[C@@H]2C1,-72.6% (active),-59.1% (active),-95.3% (active),-90.6% (active),-83% (active),-86.7% (active),-78.3% (active),-92.9% (active),-90% (active),-77.2% (active),-96.7% (active),-54.4% (active),-87.3% (active),-93.4% (active),-84% (active),-83.2% (active),-91.8% (active),-99.6% (active),-88.3% (active),-94% (active)
CC(=O)OC1C(OC/C2=C/C3[C@@H](C(C)C)CC=C(C)[C@@H]3CC(OC(=O)/C=C/c3cn(C)cn3)[C@]3(C)C=C[C@@]2(O)O3)OCC(O)C1O (stereo not given in full),18.2%,63.5%,17.4%,8.78% (active),9.03% (active),35.3%,0.4% (active),27.9%,15.9%,-24.9% (active),-10.2% (active),15.7%,48.4%,41.8%,-20.6% (active),45.1%,-3.4% (active),11.9%,60.7%,-35.7% (active)
CC(=O)O[C@H](C[C@H](C(C)C)N(C)C(=O)[C@@H](NC(=O)[C@H]1CCCCN1C)C(C)C)c1nc(C(=O)N[C@@H](Cc2ccccc2)C[C@H](C)C(=O)O)c(C)s1,35.9%,52.6%,52.8%,32.1%,7.72% (active),25.6%,-4.18% (active),11.9%,26.1%,-62.6% (active),21.8%,14%,58.5%,23.5%,53.9%,29.7%,15.9%,4.22% (active),46.3%,6.5% (active)
C=COC(=O)CCN1CC1,100%,98.9%,102%,95%,105%,111%,107%,102%,110%,114%,113%,111%,112%,103%,111%,106%,101%,103%,105%,102%
CCC1CC(O)c2c(O)c3c(c(O)c2C1O)C(=O)c1cccc(O)c1C3=O (stereo not given) (tested in a mixture with another compound),-75.9% (active),-9.01% (active),-16.4% (active),-62.2% (active),-53.6% (active),-29.3% (active),-47.9% (active),-23.2% (active),-31% (active),-46.4% (active),-1.28% (active),-44.1% (active),-92.3% (active),-18.8% (active),-27% (active),-24% (active),-24% (active),-64.5% (active),-25.3% (active),-97.1% (active)
CCCCCCCCOC(=O)CCN1CC1,111%,93.5%,107%,124%,115%,77%,121%,99.1%,107%,116%,98.5%,119%,110%,114%,107%,95.9%,120%,99.4%,103%,107%
C1CCC([PH+](C2CCCCC2)C2CCCCC2[PH+](C2CCCCC2)C2CCCCC2)CC1.[Au].[CH-]1CCCCC1CC1CCCC[N-]1 (stereo not given),-46.3% (active),-50.6% (active),-42% (active),-30.6% (active),-56.4% (active),-34.4% (active),-40.7% (active),-44.4% (active),-89.6% (active),-47.7% (active),-51.1% (active),3.54% (active),-43.5% (active),-44.6% (active),-92.7% (active),-33.6% (active),-38.8% (active),-75.1% (active),-37.3% (active),-54.6% (active)
